Compounds with a hit are over-represented: about 0.53% of the library has one in this group of screens.
GLS inh: inhibitors of human glutaminase (GLS) | O94925 | GLS enzymatic activity, qHTS titration | Potency, µM (highest dose often 45.5 µM), usual class: inhibitors | 410,000 tested, 0.21% active
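hKGA in 45 mM KH2PO4 pH 8.2, 0.02% Tween-20 with pin-transferred compounds; 1 mM L-glutamine (stock) plus glutamate oxidase/HRP/Amplex Red coupling added. Fluorescence read initially and after 30 min at RT.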
Tb PGK inh: inhibitors of T. brucei phosphoglycerate kinase; PGK/GAPDH coupled, Kinase-Glo luminescence, 60 min; 380,000 tested, 0.043% active; Potency, µM (series often up to 57.5 µM), hits mostly inhibitors; AID 602233; further: nearly all actives have a fitted effect of over 60% in size
Target sequence (P07378 whole entry, looked up): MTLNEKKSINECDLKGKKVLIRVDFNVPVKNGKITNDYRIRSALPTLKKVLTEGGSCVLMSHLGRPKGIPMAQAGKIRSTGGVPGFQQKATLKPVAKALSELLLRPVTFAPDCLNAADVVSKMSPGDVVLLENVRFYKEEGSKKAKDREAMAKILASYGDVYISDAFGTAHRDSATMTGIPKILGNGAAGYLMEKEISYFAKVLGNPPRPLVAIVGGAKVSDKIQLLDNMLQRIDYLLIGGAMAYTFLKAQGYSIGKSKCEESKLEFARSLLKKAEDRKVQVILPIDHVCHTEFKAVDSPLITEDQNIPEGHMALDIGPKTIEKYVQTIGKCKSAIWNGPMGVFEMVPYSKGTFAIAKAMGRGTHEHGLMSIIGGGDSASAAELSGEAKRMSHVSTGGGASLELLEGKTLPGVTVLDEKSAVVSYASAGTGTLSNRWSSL
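Recombinant glycosomal PGK reaction used 1,3-bisphosphoglycerate generated in-well by GAPDH (100nM final) in 100mM TEA pH 7.6, 5mM MgCl2, 0.01% Tween-20. After 60 minutes at room temperature, ATP was read by Kinase-Glo Plus luminescence end-point.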
USP1-UAF1 inh: USP1/UAF1 (human) deubiquitinase inhibition; O94782; Potency, µM (highest dose often 57.1 µM), hits mostly inhibitors; 390,000 tested, 0.23% active; recombinant USP1/UAF1, Ub-Rhodamine cleavage fluorescence; further: nearly all actives have a fitted effect of over 60% in size
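In this screen, compounds sit with the deubiquitinase complex (1nM) for 15 min at room temperature before Ub-Rho is added at 150nM final. Fluorescence rise is then followed for 6 reads every 60 seconds.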
PI4K2A block: blocks human PI4K2A kinase activity | 420,000 tested, 0.13% active | purified PI4K2A, ADP-Glo luminescence, 1 h; hits give low values | AID 1346378 | activity change, negative = inhibition, % at 76.9 µM; in the data active means activity change below about -50%; inconclusive means mostly about -30% to -49%
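Compounds are screened against recombinant PI4K2A using PI as substrate and ATP, the latter dispensed at 300 microM. Reactions run one hour at ambient temperature before ADP-Glo detection; full inhibition defined by wells lacking enzyme.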
Each line names hits and unclear results; the compound was inactive in the other large screens. Unless noted, the call rests on the fitted dose curve; in most records, active means well fitted curve in the direction sought with a large enough effect; inconclusive means small, poorly fitted or top-dose-only effect, or another doubt; inactive means no such curve, though single readings can be large; an effect the other way counts as inactive or inconclusive.

COc1ccccc1N=Cc1c(C)[nH]n(-c2ccc(C)cc2C)c1=O	none
CCOc1ncc(F)c(=O)[nH]1	none (no result: GLS inh, Tb PGK inh, USP1-UAF1 inh)
CC1(C(=O)O)CCC2(C)CCC3(C)C(=CC(=O)[C@@H]4C5(C)CC[C@H](O[C@H]6O[C@H](C(=O)O)C(O)C(O)[C@H]6O[C@@H]6O[C@H](C(=O)O)C(O)C(O)C6O)C(C)(C)[C@@H]5CCC43C)[C@@H]2C1 (stereo partly specified)	GLS inh 14.1µM (no result: Tb PGK inh, USP1-UAF1 inh, PI4K2A block)
CCCCN(C)C(=O)c1cc2cc3ccc(OC)cc3nc2s1	Tb PGK inh inconclusive, PI4K2A block -55.3
COC(=O)c1ccc(-c2ccc(C(c3c(C)[nH][nH]c3=O)c3c(C)[nH][nH]c3=O)o2)cc1	USP1-UAF1 inh 28.2µM
COc1ccc(S(=O)(=O)Nc2cc(SCC(=O)O)c(O)c3ccccc23)cc1	GLS inh inconclusive, USP1-UAF1 inh 31.6µM, PI4K2A block inconclusive
O=C1c2ccccc2-c2onc3ccc(N4CCCC4)c1c23	USP1-UAF1 inh 14.1µM
Cc1ccc2cccc(Oc3ncnc4scc(-c5ccc(Cl)cc5)c34)c2n1	USP1-UAF1 inh 14.1µM
Cc1ccc(-c2cc3c(nn2)-c2ccccc2C3=O)cc1	Tb PGK inh inconclusive, PI4K2A block -63
C=CCN1C=CC(=C/C=C(/C#N)C(=O)OCC)C=C1	USP1-UAF1 inh 28.2µM
O=C(O)c1cc(Cl)ccc1-c1ccc(/C=C/c2cc(C(F)(F)F)[nH]c(=O)n2)o1	USP1-UAF1 inh 28µM
O=C1Cc2ccccc2C(=O)N1CCc1ccccc1	USP1-UAF1 inh 5.6µM, PI4K2A block inconclusive
O=C(CSc1nc(-c2ccc(F)cc2)nc2c1Cc1ccccc1O2)Nc1ccc(C(=O)O)cc1	Tb PGK inh 15.8µM
O=c1oc(-c2ccc(O)c(O)c2)cc2cc(O)cc(O)c12	GLS inh 17.8µM
CCC(=O)Oc1ccc(-c2nc(-c3cccnc3)no2)cc1	Tb PGK inh inconclusive, PI4K2A block -55
COc1cc(/C=C(\C#N)C(=O)c2c[nH]c3ccccc23)cc(OC)c1O	GLS inh inconclusive, USP1-UAF1 inh 28.2µM
COC(=O)c1ccc(NC(C)=O)cc1OC	none (no result: GLS inh, Tb PGK inh, USP1-UAF1 inh)
COc1cccc(CNC(=O)CSc2c3c(nc4ccc(Cl)cc24)CCCC3)c1OC	none
CCOC(=O)c1ccc(Nc2cnc3ccccc3n2)cc1	none
Cc1ccc(NC(=O)c2ccc3c(c2)NC(=O)c2ccccc2S3)cc1	none
O=C(COC(=O)c1cc(NS(=O)(=O)c2cccs2)ccc1O)Nc1cc(Cl)ccc1Cl	none
N#C/C(=C\c1coc2ccc(O)cc2c1=O)C(=O)Nc1nc2ccccc2s1	Tb PGK inh inconclusive, USP1-UAF1 inh 25µM
CC[C@H]1OC(=O)C[C@@H](O)[C@H](C)[C@@H](O[C@@H]2O[C@H](C)C[C@H](N(C)C)[C@@H]2O)[C@@H](CC=O)C[C@@H](C)C(=O)/C=C\[C@]2(C)O[C@H]2[C@@H]1C	none (no result: Tb PGK inh, USP1-UAF1 inh, PI4K2A block)
COc1cc2nc(Cl)nc(N)c2cc1OC	none (no result: GLS inh, Tb PGK inh, USP1-UAF1 inh)
CCn1c2ccccc2c2nnc(N3CCN(c4ccc(OC)cc4)CC3)nc21	none
COc1ccc2cc3c(N)c(C(=O)NCc4ccco4)sc3nc2c1	USP1-UAF1 inh inconclusive, PI4K2A block -57
C=CCn1cc(/C=C/c2cc[n+](C)cc2)c2ccccc21	USP1-UAF1 inh 32µM
N#Cc1ccc2c(c1)nnn2-c1ccccc1	USP1-UAF1 inh inconclusive
Cn1c(=O)cc(Nc2ccccc2)[nH]c1=O	none
COc1c(N2C[C@@H]3CCCN[C@H]3C2)c(F)cc2c(=O)c(C(=O)O)cn(C3CC3)c12	none (no result: Tb PGK inh, USP1-UAF1 inh, PI4K2A block)
COc1cc(SC)ccc1C(=O)Nc1nc2ccccc2[nH]1	Tb PGK inh inconclusive, PI4K2A block -74.3
Fc1ccc(C2=CC(c3ccco3)n3ncnc3N2)cc1 (stereo unspecified)	USP1-UAF1 inh inconclusive
CCOC(=O)Cc1csc(NC(=O)c2c(C)noc2C)n1	none
C=C(C)C(=O)Nc1cccc(C2=NOC3(C2)C[C@@H](C(N)=O)N(C(=O)CCCCC)C3)c1 (stereo partly specified)	GLS inh 10µM, Tb PGK inh inconclusive
Nc1ncnc(Nc2ccc(S(N)(=O)=O)cc2)n1	PI4K2A block -65
COC1=C(OC)C(=O)C(Sc2ccc3ccccc3c2)=CC1=O	GLS inh 10µM
Nc1ccc2nc3c(=O)n(CCc4ccccc4)c(=O)[nH]c3nc2c1	USP1-UAF1 inh 15.8µM
O=C(NNc1cc(N2CCOCC2)nc(N2CCOCC2)n1)c1ccc([N+](=O)[O-])cc1	USP1-UAF1 inh 32µM, PI4K2A block inconclusive
COc1ccc2nc(N3CCCC3)c(C#N)cc2c1	USP1-UAF1 inh 28.2µM
O=C(CN1C(=O)/C(=C/c2ccco2)SC1=S)Nc1ccc(O)c(C(=O)O)c1	Tb PGK inh inconclusive, USP1-UAF1 inh inconclusive
C/C(CC(=O)Nc1ccc2ccccc2c1)=N\NC(=O)c1ccc(O)c(O)c1	GLS inh 6.3µM
CCC(C(=O)Nc1cc(Cl)c(OC)cc1OC)c1ccccc1 (stereo unspecified)	none
O=C(O[C@H]1CN2CCC1CC2)N1CCc2ccccc2[C@@H]1c1ccccc1	none (no result: Tb PGK inh, USP1-UAF1 inh, PI4K2A block)
N[C@@H](C(=O)N[C@H]1C(=O)N2C(C(=O)O)=C(Cl)CC[C@H]12)c1ccccc1	none (no result: Tb PGK inh, USP1-UAF1 inh, PI4K2A block)
C=CCN=c1scc(-c2ccco2)n1/N=C/c1ccc(O)c(O)c1O	GLS inh 10µM
Cc1nc(S/C(=C/c2ccc(-c3cc(Cl)ccc3C)o2)C(=O)O)n[nH]1	none
COc1ccc(-n2sc3ccc(F)cc3c2=O)cc1	GLS inh inconclusive, USP1-UAF1 inh inconclusive
O=C1NNC(c2ccccc2)=N/C1=C\c1ccccc1Cl	USP1-UAF1 inh 18µM
COc1ccc(C2NC(=O)c3c(sc4c3CCN(C)C4)N2)cc1O (stereo unspecified)	none (no result: Tb PGK inh)
N=c1c2c(ccn1CCCc1ccccc1)Oc1ccc3ccccc3c1C2c1ccccc1 (stereo unspecified)	none (no result: GLS inh, Tb PGK inh, USP1-UAF1 inh)
Cc1nc(-c2ccc(O)c(O)c2)cs1	GLS inh 11.2µM
CCc1ccc(NCc2cc3cc4c(cc3n(CC(=O)Nc3ccccc3OC)c2=O)OCCO4)cc1	USP1-UAF1 inh inconclusive
C[C@H]1C[C@H]2[C@@H]3CCC4=CC(=O)C=C[C@]4(C)[C@H]3C(=O)C[C@]2(C)[C@@]1(O)C(=O)CO	none (no result: GLS inh, Tb PGK inh, USP1-UAF1 inh)
CC1CCCCN1c1cc(C#N)c(C#N)cc1[N+](=O)[O-] (stereo unspecified)	none
COc1ccc2nc(NC(=O)c3cc(=O)c4cc(C)c(C)cc4o3)sc2c1	none
Cc1cc(Nc2ccccc2C(=O)O)ccc1Cl	none (no result: Tb PGK inh, USP1-UAF1 inh, PI4K2A block)
CC[C@]12c3[nH]c4cc(-c5ccco5)ccc4c3CCN1C(=O)[C@@H](CC(=O)NCCC1=CCCCC1)C[C@@H]2C(=O)N1CCN(C(=O)c2ccco2)CC1	PI4K2A block -53
Cc1ccccc1C1=C/C(=C(\SS/C(C(=O)c2ccc(OCC(=O)O)c(Cl)c2Cl)=C2\C=C(c3ccccc3C)SS2)C(=O)c2ccc(OCC(=O)O)c(Cl)c2Cl)SS1	GLS inh inconclusive, Tb PGK inh inconclusive, USP1-UAF1 inh 32µM
CCCCc1cc(=O)oc2cc(C)c(CN3CCCC3)c(O)c12	GLS inh inconclusive
COc1ccc(/C=N/NC(=O)c2nn(-c3ccc(Cl)cc3)c(=O)c3c(N)scc23)cc1	USP1-UAF1 inh inconclusive, PI4K2A block inconclusive
O=C(CCCCCCCCC#CI)Oc1ccccc1	none (no result: Tb PGK inh, USP1-UAF1 inh)

Assay outcomes: PubChem BioAssay, National Center for Advancing Translational Sciences (NCATS)
